Drawing on PubChem BioAssay (NCATS), this text covers outcome, Potency and max response for 18 compounds.

Holding throughout (experiment): Cytotoxic Profiling of Annotated Libraries Using Quantitative High-Throughput Screening (AID 1296008); also: nearly all actives have a fitted effect of over 60% in size
Details in all cases: Five cell lines viability, CellTiter-Glo ATP luminescence, 48-72 h; max response: active compounds read low

One assay deals with CRL-7250. The method, boiled down:
(§1)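 Cells exposed to compounds for 48 or 72 hr at 37 degrees Celsius. Viability read as ATP-coupled luminescence with CellTiter-Glo after 10 min at room temperature.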

The subject of a further assay is HEK293. The method, boiled down: as §1
The subject of the next assay is HaCat. The method, boiled down:
as §1

For another assay, the system named is KB-3-1. The method, boiled down:
as §1

Another assay relates to NIH3T3. The method, boiled down: as §1

Inconclusive results are not listed. Unmarked numbers belong to inactive results. Active and inactive are the calls of the source. Calls follow the shape of the dose curve; as a rule, active = well fitted inhibition curve with a large enough effect; inconclusive = small, poorly fitted or top-dose-only effect; inactive = flat fitted curve, though single readings scatter.
% is scaled to controls: 0 for no effect and ±100 for the full control effect; potency is read from the fitted curve at half-maximal effect.

For `COc1ccc(-c2nc(-c3ccc(-c4cccc(Cl)c4)o3)[nH]c2-c2ccc(OC)cc2)cc1`, the compound was classed as inactive in the assay with CRL-7250. In addition, the Potency in the assay with HEK293 is 20600 nM (active). The max response is -26.5% with HaCat, -16.3% with KB-3-1 and -19.3% in the assay on NIH3T3.

As for `CC(=O)c1cc2c(cc1O)OC(C)(C)C=C2`, the compound was called inactive in the assay with CRL-7250 and in the assay with KB-3-1. For the same compound, the figures for the max response with HEK293, in the assay on HaCat and with NIH3T3 were 0.43%, -16.3% and -4.07%, respectively.

Regarding `CC(C)c1c2cc(-c3ccnc(NC4CCC(NC5CCOCC5)CC4)n3)ccc2nn1C` (stereo not given), the Potency was 580 nM (active) with CRL-7250; 130 nM (active) in the assay on HEK293; 1640 nM (active) in the assay on HaCat; 231 nM (active) in the assay on KB-3-1; 1030 nM (active) with NIH3T3.

Regarding `CC(=O)NC1C(OC(C)(C)C2CCC3(C)C=C(C4CCC5C4(C)CC(O)C4OC(C(C)(C)O)CCC45C)CCC3O2)OC(CO)C(O)C1O` (stereo not given), the max response is 0.702% in the assay with CRL-7250; -2.64% with HEK293; 3.68% in the assay on HaCat; -23.5% in the assay on KB-3-1; -10.4% in the assay with NIH3T3.

As to `C#CCN(Cc1cc2c(=O)n(C)c(CN3CCN(C)CC3)nc2cc1Cl)c1ccc(C(=O)NCc2cccnc2)cc1`, the results for the Potency with CRL-7250, in the assay with HaCat and in the assay on KB-3-1 were 8.2 nM (active), 7.3 nM (active) and 41.1 nM (active), respectively. The max response with HEK293 was -130%; with NIH3T3, -114%.

With `COC(=O)C1=COC(OC2OC(CO)C(O)C(O)C2O)C2C1C=CC2(O)CO` (stereo not given), the compound was classed as inactive in the assay with CRL-7250 and in the assay with KB-3-1. Further, the figures for the max response with HEK293, with HaCat and with NIH3T3 were -11.3%, -21.5% and 3.54%, respectively.

In the case of `CC(C)C(NC(=O)c1ccc2ccccc2n1)C(=O)NC(CC(=O)O)C(=O)COc1c(F)cccc1F` (stereo not given), the max response is -6.89% in the assay with CRL-7250; -1.52% with HEK293; -3.62% in the assay on HaCat; 2.53% with KB-3-1; -0.522% in the assay with NIH3T3.

Regarding `C[C@@H]1O[C@@H](O[C@H]2[C@@H](OC(=O)[C@]34CCC(C)(C)CC3C3=CCC5[C@@]6(C)C[C@H](O)[C@H](O[C@@H]7O[C@H](C(=O)O)[C@@H](O)[C@H](O)[C@H]7O)[C@@](C)(C(=O)O)C6CC[C@@]5(C)[C@]3(C)CC4)OC[C@H](O)[C@@H]2O)[C@H](O)[C@H](O)[C@H]1O[C@@H]1OC[C@@H](O)[C@H](O)[C@H]1O` (stereo not given in full), the max response with CRL-7250 is -0.804%; with HEK293, -1.89%; in the assay on HaCat, -1.2%; in the assay on NIH3T3, -0.698%. In addition, the compound was classed as inactive with KB-3-1.

As to `CCOC(=O)C(CCc1ccccc1)NC1CSC(c2cccs2)CN(CC(=O)O)C1=O` (stereo not given), the max response with CRL-7250 is 2.02%; with HEK293, -2.54%; in the assay with HaCat, 1.02%; with NIH3T3, -0.887%. Further, in the assay with KB-3-1, the call was inactive.

As to `CC1(C)CC[C@]2(C(=O)O[C@@H]3O[C@H](CO)[C@@H](O)[C@H](O)[C@H]3O)CC[C@]3(C)C(=CCC4[C@@]5(C)C[C@@H](O)[C@H](O)[C@@](C)(CO)C5CC[C@]43C)C2[C@@H]1O` (stereo not given in full), the max response was 1.08% with CRL-7250, -3.93% in the assay on HEK293, -9.78% in the assay with HaCat and 2.98% in the assay with NIH3T3. The call in the assay with KB-3-1 was inactive.

In the case of `Cc1cc(O)cc(O[C@@H]2O[C@H](CO)[C@@H](O)[C@H](O)[C@H]2O)c1`, the compound was classed as inactive with CRL-7250. Further, the max response in the assay with HEK293 is 0.562%; with HaCat, -10.5%; with KB-3-1, 4.47%; in the assay on NIH3T3 it was -8.17%.

On to `O=C(O)C(O[C@@H]1O[C@H](CO[C@@H]2O[C@H](CO)[C@@H](O)[C@H](O)[C@H]2O)[C@@H](O)[C@H](O)[C@H]1O)c1ccccc1` (stereo not given in full), for which the max response with CRL-7250 is -5.65%; in the assay with HEK293, -7.94%; in the assay on HaCat it was -3.34%; in the assay on KB-3-1 it was 7.09%; in the assay on NIH3T3, 1.38%.

As to `CC1=C(CO)C(=O)O[C@@H]([C@@H](C)[C@H]2CC[C@H]3[C@@H]4C[C@H]5O[C@]56[C@@H](O)C=CC(=O)[C@]6(C)[C@H]4CC[C@]23C)C1`, the Potency in the assay on CRL-7250 is 3990 nM (active); in the assay with HEK293, 1120 nM (active); in the assay on HaCat, 3170 nM (active); with KB-3-1, 2820 nM (active); with NIH3T3, 5630 nM (active).

Regarding `OC[C@H]1O[C@@H](OCCc2ccc(O)cc2)[C@H](O[C@@H]2OC[C@](O)(CO)[C@H]2O)[C@@H](O)[C@@H]1O`, the max response with CRL-7250 is -6.14%; with HEK293, 0.652%; in the assay with HaCat it was 1.3%; in the assay on KB-3-1, 8.69%; in the assay on NIH3T3, -3.47%.

For `CC(C)CC(=O)OC1OC=C(CO[C@@H]2O[C@H](CO)[C@@H](O)[C@H](O)[C@H]2O)C2CC(O)C(O)(CO)C12` (stereo not given in full), the max response with CRL-7250 is 3.01%; in the assay on HEK293 it was -1.23%; in the assay on HaCat, -4.52%; in the assay on KB-3-1, 2.5%; in the assay on NIH3T3 it was -2.63%.

Regarding `C[C@@H]1O[C@@H](O[C@H]2[C@H](O[C@H]3[C@H](O[C@H]4CC[C@@]5(C)C(CC[C@]6(C)C5CC=C5[C@@H]7CC(C)(C)CC[C@]7(C(=O)O[C@@H]7O[C@H](CO)[C@@H](O[C@@H]8O[C@@H](C)[C@H](O)[C@@H](O)[C@H]8O)[C@H](O)[C@H]7O)CC[C@]56C)C4(C)C)OC[C@H](O)[C@@H]3O)O[C@H](CO)[C@@H](O)[C@@H]2O)[C@H](O)[C@H](O)[C@H]1O` (stereo not given in full), the max response in the assay with CRL-7250 is -33.4%; with HEK293, -93.1%; in the assay on HaCat it was 4.4%; in the assay on NIH3T3 it was 0.585%. The result in the assay on KB-3-1 was inactive.

In the case of `O=C(CCc1nnc2n(Cc3ccc(Cl)cc3)c(=O)c3ccccc3n12)NCCC1=CCCCC1`, the max response with CRL-7250 was -19.2%; in the assay with HEK293 it was -12.9%; with HaCat it was 3.41%; in the assay on KB-3-1, -11.9%; with NIH3T3 it was 1.28%.

Take `O=C(O)c1cn(C2CC2)c2cc(N3C[C@@H]4C[C@H]3CN4)c(F)cc2c1=O`: the max response in the assay with CRL-7250 was -3.63%; in the assay on HEK293, -1.22%; in the assay with HaCat, -12.6%; in the assay with NIH3T3 it was -4.63%. For the same compound, in the assay on KB-3-1, the compound was called inactive.
